Assay results taken from PubChem BioAssay (NCATS).
Several values for one entry are separate records, joined by “and”; a condition that tells them apart may be missing. Identical values can stand only once. Results filed as inconclusive are left out. Values without a mark were called inactive. Activity calls are given as the source filed them. Calls follow the shape of the dose curve; as a rule, active = well fitted inhibition curve with a large enough effect; inconclusive = small, poorly fitted or top-dose-only effect; inactive = flat fitted curve, though single readings scatter.

system: KB-3-1; test: Cytotoxic Profiling of Annotated Libraries Using Quantitative High-Throughput Screening (AID 1296008); conditions: Five cell lines viability, CellTiter-Glo ATP luminescence, 48-72 h; max response: hits give low values; also: nearly all actives have a fitted effect of over 60% in size
Summary of the method: (§1)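 Compounds were pin-transferred onto cells and incubated 48 or 72 hr at 37 degree Celsius, 95% humidity. CellTiter-Glo was added, plates sat 10 min at room temperature, then ATP-coupled luminescence was imaged as the viability read-out.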
% is scaled to controls: 0 for no effect and ±100 for the full control effect; potency is read from the fitted curve at half-maximal effect.

| SMILES | Potency | max response | outcome |
| --- | --- | --- | --- |
| CC(C)(O)C=CC(=O)[C@](C)(O)[C@H]1[C@H](O)C[C@]2(C)[C@@H]3CC=C4[C@@H](C=C(O)C(=O)C4(C)C)[C@]3(C)C(=O)C[C@@]12C | 0.132 µM (active) | – | – |
| Cc1c(C(=O)c2cccc3ccccc23)c2cccc3c2n1[C@H](CN1CCOCC1)CO3 | 13.2 µM (active) | – | – |
| C/C=C(/C)C(=O)O[C@H]1C(C)=C2[C@H]([C@@H]1OC(=O)CCCCCCC)[C@@](C)(OC(C)=O)C[C@H](OC(=O)CCC)[C@@]1(O)[C@H]2OC(=O)[C@@]1(C)O | 0.0461 µM (active) | – | – |
| CC=C(C)C(=O)N[C@@H](c1ccccc1)[C@@H](O)C(=O)O[C@H]1C[C@@]2(O)[C@@H](OC(=O)c3ccccc3)[C@@H]3[C@]4(OC(C)=O)CO[C@@H]4C[C@H](O)[C@@]3(C)C(=O)[C@H](OC(C)=O)C(=C1C)C2(C)C | 0.001 µM (active) | – | – |
| Cc1c(C(=O)Nc2cccc(C(F)(F)F)c2)cc(-c2ccccc2)n1CCCN1CCOCC1 | – | -13.2% | – |
| O=C(O)c1cc(Oc2ccc(C(F)(F)F)cc2Cl)ccc1[N+](=O)[O-] | – | -8.96% | – |
| S=C(SSC(=S)N1CCCCC1)N1CCCCC1 | – | -9.18% | – |
| ClC1=C(Cl)[C@]2(Cl)[C@@H]3[C@@H]4C[C@@H]([C@H]5O[C@@H]45)[C@@H]3[C@@]1(Cl)C2(Cl)Cl | – | 13.3% | – |
| Nc1ccc(N=Nc2ccccc2)cc1 | – | -15.1% | – |
| CC(C)Oc1cccc(NC(=O)c2ccccc2C(F)(F)F)c1 | – | -12.9% | – |
| C[C@@H]1CC[C@@]2(OC1)O[C@H]1C[C@H]3[C@@H]4CC=C5C[C@@H](O[C@@H]6O[C@H](CO)[C@@H](O[C@@H]7O[C@@H](C)[C@H](O)[C@@H](O)[C@@H]7O)[C@H](O)[C@@H]6O[C@@H]6O[C@@H](C)[C@H](O)[C@@H](O)[C@@H]6O)CC[C@]5(C)[C@@H]4CC[C@]3(C)[C@@H]1[C@H]2C | 8.33 µM (active) | – | – |
| CC[C@H]1C=CC=CC[C@@H](C)[C@H](O)[C@@](C)(O)C(=O)[C@@H](C)[C@H](O)[C@@H](C)C(=O)[C@@H](C)[C@H](O)[C@@H](C)C=CC(=O)O[C@@H]2[C@@H](C)[C@H](CC1)O[C@]1(CC[C@H](C)[C@H](C[C@@H](C)O)O1)[C@H]2C | 0.372 µM (active) | – | – |
| COc1ccc2c(c[n+](C)c3c4cc5c(cc4ccc23)OCO5)c1OC | 26.4 µM (active) | – | – |
| CC(=O)O[C@@]12CO[C@H]1C[C@H](O)[C@@]1(C)C(=O)[C@H](O)C3=C(C)[C@@H](O)C[C@@](O)([C@@H](OC(=O)c4ccccc4)[C@@H]21)C3(C)C | 3.32 µM (active) | – | – |
| CC(=O)[O][Hg][c]1ccccc1 | 1.64 µM (active) | – | – |
| CCCN1CCO[C@@H]2c3cc(O)ccc3OC[C@@H]21 | – | – | inactive |

system: NIH3T3; test: as above; conditions: Five cell lines viability, CellTiter-Glo ATP luminescence, 48-72 h; max response: hits give low values
Summary of the method: as §1

| SMILES | Potency | max response |
| --- | --- | --- |
| CO/C=C(/C(=O)OC)c1ccccc1Oc1cc(Oc2ccccc2C#N)ncn1 | 6.86 µM (active) | – |
| CC(C)(O)C=CC(=O)[C@](C)(O)[C@H]1[C@H](O)C[C@]2(C)[C@@H]3CC=C4[C@@H](C=C(O)C(=O)C4(C)C)[C@]3(C)C(=O)C[C@@]12C | 2.96 µM (active) | – |
| C=C[C@@H]1CN2CCC1C[C@H]2[C@H](O)c1ccnc2ccccc12 (some centres not stated) | – | -22.5% |
| C/C=C(/C)C(=O)O[C@H]1C(C)=C2[C@H]([C@@H]1OC(=O)CCCCCCC)[C@@](C)(OC(C)=O)C[C@H](OC(=O)CCC)[C@@]1(O)[C@H]2OC(=O)[C@@]1(C)O | 0.0517 µM (active) | – |
| c1ccc(CCCN2CCN(CCOC(c3ccccc3)c3ccccc3)CC2)cc1 | 16.6 µM (active) | – |
| Cc1c(C(=O)Nc2cccc(C(F)(F)F)c2)cc(-c2ccccc2)n1CCCN1CCOCC1 | – | -26.5% and -21.7% |
| Cc1c(N)nc([C@H](CC(N)=O)NC[C@@H](N)C(N)=O)nc1C(=O)N[C@H](C(=O)N[C@@H](C)[C@H](O)[C@@H](C)C(=O)N[C@@H](C(=O)NCCc1nc(-c2nc(C(=O)NCCC[S+](C)C)cs2)cs1)[C@@H](C)O)C(O[C@H]1O[C@H](CO)[C@H](O)[C@@H](O)[C@@H]1O[C@H]1O[C@H](CO)[C@@H](O)[C@H](OC(N)=O)[C@H]1O)c1cnc[nH]1 (some centres not stated) | 1.18 µM (active) | – |
| Nc1ccc(N=Nc2ccccc2)cc1 | 6.86 µM (active) | – |
| C[C@@H]1CC[C@@]2(OC1)O[C@H]1C[C@H]3[C@@H]4CC=C5C[C@@H](O[C@@H]6O[C@H](CO)[C@@H](O[C@@H]7O[C@@H](C)[C@H](O)[C@@H](O)[C@@H]7O)[C@H](O)[C@@H]6O[C@@H]6O[C@@H](C)[C@H](O)[C@@H](O)[C@@H]6O)CC[C@]5(C)[C@@H]4CC[C@]3(C)[C@@H]1[C@H]2C | 13.2 µM (active) | – |
| CC[C@H]1C=CC=CC[C@@H](C)[C@H](O)[C@@](C)(O)C(=O)[C@@H](C)[C@H](O)[C@@H](C)C(=O)[C@@H](C)[C@H](O)[C@@H](C)C=CC(=O)O[C@@H]2[C@@H](C)[C@H](CC1)O[C@]1(CC[C@H](C)[C@H](C[C@@H](C)O)O1)[C@H]2C | 16.6 µM (active) | – |
| CC(=O)O[C@@]12CO[C@H]1C[C@H](O)[C@@]1(C)C(=O)[C@H](O)C3=C(C)[C@@H](O)C[C@@](O)([C@@H](OC(=O)c4ccccc4)[C@@H]21)C3(C)C | 14.8 µM (active) | – |
